Experimental findings from PubChem BioAssay (NCATS) are described below.

Calls of active or inactive are those of the source. A call without a number means that no potency is given here. Calls come from the whole dose curve; as a rule, active = well fitted inhibition curve with a large enough effect; inconclusive = small, poorly fitted or top-dose-only effect; inactive = flat fitted curve, though single readings scatter.
Potency is the fitted concentration of half-maximal effect.

Sequence of Phosphoglycerate kinase, glycosomal (Trypanosoma brucei brucei) (P07378 whole entry, looked up): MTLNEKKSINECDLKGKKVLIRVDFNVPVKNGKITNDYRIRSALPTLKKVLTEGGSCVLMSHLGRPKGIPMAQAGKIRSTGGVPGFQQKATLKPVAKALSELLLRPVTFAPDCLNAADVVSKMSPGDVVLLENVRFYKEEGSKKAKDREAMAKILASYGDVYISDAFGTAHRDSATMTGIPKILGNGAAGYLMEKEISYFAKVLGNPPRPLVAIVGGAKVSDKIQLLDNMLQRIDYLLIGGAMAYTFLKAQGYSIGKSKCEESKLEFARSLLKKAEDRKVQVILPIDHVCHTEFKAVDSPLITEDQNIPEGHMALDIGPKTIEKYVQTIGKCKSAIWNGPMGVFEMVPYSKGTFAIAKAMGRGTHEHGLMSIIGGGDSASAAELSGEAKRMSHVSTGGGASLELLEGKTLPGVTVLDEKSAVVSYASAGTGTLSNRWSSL

This experiment concerns the target Phosphoglycerate kinase, glycosomal (Trypanosoma brucei brucei) (UniProt P07378). As to the kind of experiment: qHTS Validation Assay to Find Inhibitors of Phosphoglycerate Kinase (AID 504547). Particulars: enzymatic PGK inhibition, coupled luminescence read-out; series mostly up to 57.5 µM. The source says:
NIH Molecular Libraries Probe Production Network [MLPCN]
NIH Chemical Genomics Center [NCGC]
PI Name: Malcolm Walkinshaw, University of Edinburgh
Several species of the Trypanosomatidae family of parasitic protozoans cause a spectrum of diseases
throughout the tropical and subtropical world. Sleeping sickness, caused by two subspecies of Trypanosoma brucei, is endemic to areas of sub-Saharan Africa, while Chagas disease, a manifestation of Trypanosoma cruzi infection, is prevalent throughout Central and South America. In addition, many species of Leishmania are responsible for a range of cutaneous and visceral diseases, causing ulcers, destructive lesions and kalaazar, a lethal infection of the viscera. Collectively, these organisms infect 30 million people worldwide (~500 million live in endemic areas), and account for ~130,000 deaths annually. Given their debilitating and prevalent nature, trypanosomatid parasites impose a heavy medical, economic and social burden on entire populations, primarily in the developing world. The problem is further exacerbated by the fact that existing treatments have progressed little in the past 50 years, and current drugs show high toxicity and poor efficacy.
Blood-stream stages of T. brucei are entirely dependent on glycolysis as a source of ATP, and the tricarboxylic acid cycle and oxidative phosphorylation are both repressed. Glycolysis in axenically cultured T. cruzi, representing the intracellular pathogenic stage, is also essential for these parasites. […] Previous studies have shown that the glycolytic enzyme, phosphoglycerate kinase (PGK), is a viable target for drugs to kill these parasites.
NCGC Assay Protocol Summary:
Briefly, 3ul of substrate/PGK buffer (columns 1,2,5-48) are dispensed into Greiner white solid bottom 1536-well assay plates; columns 3-4 receive only TEA buffer as 0x PGK controls. Compounds are then transferred via Kalypsys pin tool equipped with 1536-pin array (10nl slotted pins, V&P Scientific, San Diego, CA). Following addition of compound, 1ul of GAPDH (100nM final concentration, all columns) is added to initiate the reaction (this upstream coupling enzyme is necessary for in-well production of PGK substrate, 1,3-bisphosphoglycerate (1,3-BPG), which is unstable and not commercially available). The plates are then incubated at room temperature for 60 minutes. Kinase-Glo Plus reagent is added (2ul) and plates incubated for 10 minutes, before being transferred to a ViewLux high-throughput CCD imager (PerkinElmer) wherein single end-point measurements of luminescence are acquired using a clear filter. All reagents are diluted in an assay buffer consisting of 100mM TEA (pH 7.6), 5mM MgCl2 and 0.01% Tween-20.
A general note: In qHTS, concentration-response curves come from the screen itself.
Turning to `CN(C)c1nc(N(C)C)nc(N(C)C)n1`, the Potency result was “inactive”.

With `Cc1cc(C(C)(C)C)cc(C)c1CC1=NCCN1`, the Potency result was “inactive”.

As to `COc1ccc(CCN(C)CCCC(C#N)(c2ccc(OC)c(OC)c2)C(C)C)cc1OC` (stereo not given), the Potency entry was “inactive”.

Regarding `Nc1ccn([C@H]2CC[C@@H](CO)O2)c(=O)n1`, the Potency result was “inactive”.

For `COC(=O)Nc1nc2ccc(C(=O)c3cccs3)cc2[nH]1`, the Potency entry was “inactive”.

Consider `CCC1(c2ccccc2)C(=O)NCNC1=O`, for which the Potency result was “inactive”.

Turning to `CN(C)C(=O)C(CCN1CCC(O)(c2ccc(Cl)cc2)CC1)(c1ccccc1)c1ccccc1`, the Potency entry is “inactive”.

`O=C1N(c2ccccc2)c2ccccc2C1(Cc1ccncc1)Cc1ccncc1`: the Potency entry was “inactive”.

With `COc1ccc2c(c1)c(CC(=O)O)c(C)n2C(=O)c1ccc(Cl)cc1`, the Potency entry is “inactive”.

With `CC(CCc1ccc(O)cc1)NCCc1ccc(O)c(O)c1` (stereo not given), the Potency entry is “inactive”.

Regarding `CC12CC3CC(C)(C1)CC(N)(C3)C2`, the Potency entry was “inactive”.

With `Cc1cnc(C(=O)NCCc2ccc(S(=O)(=O)NC(=O)NC3CCCCC3)cc2)cn1`, the Potency result is “inactive”.

As for `Clc1ccc(C(c2ccccc2Cl)C(Cl)Cl)cc1` (stereo not given), the Potency entry is “inactive”.

In the case of `COc1ccccc1OCC(O)CN1CCN(CC(=O)Nc2c(C)cccc2C)CC1` (stereo not given), the Potency entry was “inactive”.

On to `CCOC(=O)C(C)(C)Oc1ccc(Cl)cc1`, for which the Potency entry was “inactive”.

As to `CN(C)CCC=C1c2ccccc2C=Cc2ccccc21`, the Potency result is “inactive”.

For the compound `Cc1ccccc1N1C(=O)c2cc(S(N)(=O)=O)c(Cl)cc2NC1C` (stereo not given), the Potency entry was “inactive”.

For `CC(C)Cc1ccc(C(C)C(=O)O)cc1` (stereo not given), the Potency result is “inactive”.

Consider `NCCCCCC(=O)O`, for which the Potency entry was “inactive”.

As for `COc1ccc2[nH]cc(CCNC(C)=O)c2c1`, the Potency result was “inactive”.

`NC(=O)OCC(COC(N)=O)c1ccccc1`: the Potency entry was “inactive”.

Take `O=C1Cc2cc(CCN3CCN(c4nsc5ccccc45)CC3)c(Cl)cc2N1`: the Potency result was “inactive”.

In the case of `CN(C)CCOC(c1ccccc1)c1ccccc1`, the Potency entry was “inactive”.

On to `COc1cc2c(c(OC)c1OC)-c1ccc(OC)c(=O)cc1[C@@H](NC(C)=O)CC2`, for which the Potency entry is “inactive”.

Take `CN(Cc1cnc2nc(N)nc(N)c2n1)c1ccc(C(=O)N[C@@H](CCC(=O)O)C(=O)O)cc1`: the Potency entry is “inactive”.

With `CC(COc1ccccc1)N(CCCl)Cc1ccccc1` (stereo not given), the Potency result is “inactive”.

As to `O=c1c(-c2ccc(O)cc2)coc2cc(O)cc(O)c12`, the Potency entry was “inactive”.

As to `CC1COc2c(N3CCN(C)CC3)c(F)cc3c(=O)c(C(=O)O)cn1c23` (stereo not given), the Potency result was “inactive”.

Consider `O=C(C1CCCCC1)N1CC(=O)N2CCc3ccccc3C2C1` (stereo not given), for which the Potency entry was “inactive”.

With `Cc1cn([C@H]2C=C[C@@H](CO)O2)c(=O)[nH]c1=O`, the Potency result was “inactive”.

Take `Cc1ccc(C(=O)Nc2ccc(S(=O)(=O)O)c3cc(S(=O)(=O)O)cc(S(=O)(=O)O)c23)cc1NC(=O)c1cccc(NC(=O)Nc2cccc(C(=O)Nc3cc(C(=O)Nc4ccc(S(=O)(=O)O)c5cc(S(=O)(=O)O)cc(S(=O)(=O)O)c45)ccc3C)c2)c1`: the Potency is 2690 nM (active).

For the compound `Fc1ccc([C@@H]2CCNC[C@H]2COc2ccc3c(c2)OCO3)cc1`, the Potency result is “inactive”.

For the compound `NC(=O)NO`, the Potency entry is “inactive”.

For the compound `Clc1ccccc1C(c1ccccc1)(c1ccccc1)n1ccnc1`, the Potency entry was “inactive”.

Regarding `CN1CCN(C2=Nc3cc(Cl)ccc3Nc3ccccc32)CC1`, the Potency result was “inactive”.

Consider `COc1cc2nc(N3CCN(C(=O)C4COc5ccccc5O4)CC3)nc(N)c2cc1OC` (stereo not given), for which the Potency entry is “inactive”.

Regarding `OCCN1CCN(CCCN2c3ccccc3Sc3ccc(C(F)(F)F)cc32)CC1`, the Potency result is “inactive”.

Consider `Cn1cnc2c1c(=O)[nH]c(=O)n2C`, for which the Potency result is “inactive”.

For `CCCCc1oc2ccccc2c1C(=O)c1cc(I)c(OCCN(CC)CC)c(I)c1`, the Potency result is “inactive”.

As for `O=c1[nH]cc(F)c(=O)[nH]1`, the Potency entry was “inactive”.
